What was measured:
Assay in all cases: PBM binding z-score (relative to random genomic background probes); higher = stronger binding; sequences stand for … in GC…GCGATTGACAGCGTAGAATGAAGG
[1] = tested on: FXR:RXRa (NR concentration 270 nM, RXRa partner concentration 90 nM)
Procedure, shortened: (§1)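 The probes on custom Agilent 4×180K protein-binding microarrays were double-stranded, with 34-nt variable regions bearing direct-repeat seeds, single-nucleotide variants, half-site ablations and random human genomic background sequences. Incubation lasted 1 h with ligand-free nuclear receptor dimers in PBS pH 7.4, 2% milk, 0.02% Triton X-100, 1 mM DTT, 0.2 mg/mL BSA and 0.4 mg/ml salmon testes DNA. Antibodies against each partner (one per run) detected bound dimers, and fluorescence scans were regression-normalized. Binding z-scores take the random background probes as reference.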

[2] = tested on: LXRa:RXRa (NR concentration 270 nM, RXRa partner concentration 90 nM)
Procedure, shortened: as §1

[3] = tested on: LXRa homodimer (NR concentration 270 nM)
Procedure, shortened: as §1

[4] = tested on: LXRb:RXRa (NR concentration 270 nM, RXRa partner concentration 90 nM)
Procedure, shortened: as §1

[5] = tested on: LXRb homodimer (NR concentration 270 nM)
Procedure, shortened: as §1

[6] = tested on: PPARa:RXRa (NR concentration 270 nM, RXRa partner concentration 90 nM)
Procedure, shortened: as §1

[7] = tested on: PPARg:RXRa (NR concentration 180 nM, RXRa partner concentration 90 nM)
Procedure, shortened: as §1

[8] = tested on: PPARg:RXRa 270nM:90nM, anti-RXR (NR concentration 270 nM, RXRa partner concentration 90 nM)
Procedure, shortened: as §1

[9] = tested on: PPARg:RXRa 30nM:10nM, anti-RXR (NR concentration 30 nM, RXRa partner concentration 10 nM)
Procedure, shortened: as §1

[10] = tested on: PPARg:RXRa 90nM:30nM, anti-RXR (NR concentration 90 nM, RXRa partner concentration 30 nM)
Procedure, shortened: as §1

[11] = tested on: PPARg:RXRa DBDmut IVT, anti-RXR (DBD mutation: RXRa K156A/R161A, NR concentration 270 nM, RXRa partner concentration 90 nM)
Procedure, shortened: as §1

[12] = tested on: PPARg:RXRa IVT, anti-PPARg (NR concentration 270 nM, RXRa partner concentration 90 nM)
Procedure, shortened: as §1

[13] = tested on: PPARg DBDmut:RXRa IVT, anti-PPARg (DBD mutation: PPARg1 K132A/R137A, NR concentration 270 nM, RXRa partner concentration 90 nM)
Procedure, shortened: as §1

[14] = tested on: PPARg DBDmut IVT, anti-PPARg (DBD mutation: PPARg1 K132A/R137A, NR concentration 270 nM)
Procedure, shortened: as §1

[15] = tested on: PPARg homodimer (NR concentration 180 nM)
Procedure, shortened: as §1

[16] = tested on: PXR:RXRa (NR concentration 270 nM, RXRa partner concentration 90 nM)
Procedure, shortened: as §1

[17] = tested on: PXR homodimer (NR concentration 270 nM)
Procedure, shortened: as §1

[18] = tested on: RARa:RXR (NR concentration 270 nM, RXRa partner concentration 90 nM)
Procedure, shortened: as §1

[19] = tested on: RARa homodimer (NR concentration 270 nM)
Procedure, shortened: as §1

[20] = tested on: RARb:RXRa (NR concentration 270 nM, RXRa partner concentration 90 nM)
Procedure, shortened: as §1

| Sequence | PBM binding z-score [1] | PBM binding z-score [2] | PBM binding z-score [3] | PBM binding z-score [4] | PBM binding z-score [5] | PBM binding z-score [6] | PBM binding z-score [7] | PBM binding z-score [8] | PBM binding z-score [9] | PBM binding z-score [10] | PBM binding z-score [11] | PBM binding z-score [12] | PBM binding z-score [13] | PBM binding z-score [14] | PBM binding z-score [15] | PBM binding z-score [16] | PBM binding z-score [17] | PBM binding z-score [18] | PBM binding z-score [19] | PBM binding z-score [20] |
| --- | --- | --- | --- | --- | --- | --- | --- | --- | --- | --- | --- | --- | --- | --- | --- | --- | --- | --- | --- | --- |
| CCAACTGGGCCACGAAAGGTCATTGATTCAGTGA | 3.69 | 5.09 | 4.15 | 4.41 | 0.134 | 4.75 | 4.7 | 4.74 | 1.7 | 3.62 | 5.74 | 5.79 | -0.114 | -0.318 | 3.56 | 5.23 | 1.31 | 5.31 | 1.12 | 4.02 |
| ATCTCTAGGTAAGACTCAGTTCAGTCAAGAACGC | 0.474 | 0.647 | 0.721 | 0.685 | 0.923 | 0.293 | 0.116 | 0.136 | 0.155 | 0.184 | 1.92 | 1.14 | 0.571 | 0.277 | 1.18 | 1.32 | 1.41 | 0.474 | 1.34 | 0.511 |
| CAAACTAGGGCAAGGTCAAAGTCGGTTTGTGCCA | 5.18 | 4.46 | 2.44 | 3.77 | 0.468 | 5.56 | 7.92 | 6.99 | 4.88 | 7.3 | 7.65 | 7.58 | 2.3 | 3.24 | 3.66 | 4.71 | 1.95 | 4.96 | 2.12 | 4.14 |
| AGAATGAGTTTATACGTAGATCAGGGAAGAAAGT | -0.0777 | -0.0651 | -0.37 | -0.296 | -0.286 | -0.283 | 0.634 | -0.311 | 0.114 | -0.213 | -0.616 | 0.0744 | 0.757 | 0.612 | -0.608 | 0.81 | 1.21 | -0.34 | 0.222 | 0.0922 |
| ACTATTAGTTGAGACGACGGCAACCGATAGGTTG | -0.095 | -0.329 | -0.396 | -0.449 | 0.14 | -0.603 | 0.568 | -0.326 | -0.098 | -0.21 | -0.317 | -0.0579 | 0.669 | 0.567 | 0.0844 | -0.384 | -0.0364 | -0.302 | 0.521 | -0.0586 |
| CCTACTGGGCTAAGGTCATTGATCAGTCAAAGCA | 3.85 | 3.94 | 1.87 | 3.49 | -0.0794 | 4.26 | 3.54 | 4.28 | 1.41 | 3.47 | 2.72 | 2.94 | -0.43 | -0.707 | 2.17 | 4.1 | 1.25 | 4.17 | -0.024 | 3.5 |
| CAAACTAGGTCAAAGCTCAAAGTCGAGCCAACCA | 4.62 | 3.4 | 0.633 | 2.4 | 0.592 | 5.71 | 10.2 | 8.74 | 9.03 | 9.54 | 8.73 | 8.57 | 5.63 | 0.922 | 1.88 | 1.33 | 0.241 | 2.86 | 0.284 | 3.84 |
| ATCGAAAGGTCGACGAGGTAAGTATACACCGTTT | 4.59 | 3.11 | -0.055 | 2.62 | 0.428 | 4.09 | 2.6 | 3 | 1 | 2.11 | 0.556 | 1.6 | 0.911 | 0.688 | 1.42 | 2.3 | 0.185 | 3.12 | 0.419 | 3.66 |
| CCTACTGGGCCAAAAAGGTCAATGATGCCGATAA | 2.77 | 3.48 | 1.68 | 3.86 | -0.306 | 4.92 | 3.36 | 3.84 | 1.55 | 2.86 | 3.37 | 4.64 | 0.0987 | -0.775 | 2.6 | 3.47 | 0.909 | 3.89 | 0.262 | 4 |
| AGTCAAAGTTCATCTAGGTAACGTAAGATATGCT | 6.73 | 6 | 5.07 | 3.62 | 1.73 | 4.84 | 6.6 | 6.14 | 3.3 | 5.53 | 1.19 | 3.69 | 1.19 | 1.17 | 3.13 | 5 | 7.49 | 3.72 | 2 | 5.01 |
| TCATATAGGTAAAGGTGACAGTCGAACGATATGA | 0.847 | 1.04 | 0.0349 | 0.847 | -0.211 | 2.88 | 3.72 | 4.32 | 4.16 | 4.4 | 4.04 | 4.07 | 1.74 | 1.19 | 0.889 | 0.897 | 0.245 | 1.44 | 0.76 | 1.9 |
| GGAACGAGCGCAAGTTGATAGCAGAGTTTGATGG | -0.654 | -0.851 | -0.781 | -1.08 | -1.48 | -0.641 | 0.166 | -0.948 | -0.778 | -0.888 | -0.621 | -0.838 | -2.04 | -1.98 | -1.77 | -0.63 | -0.349 | -1.15 | -1.13 | -0.612 |
| ACTAGCAGGCCGAGTTTGGGTCACTCAAACAAAG | -0.115 | -0.146 | -0.389 | 0.653 | -0.928 | 1.21 | -0.2 | -0.103 | -0.644 | -0.461 | -0.462 | 0.793 | -0.125 | -0.727 | -0.382 | 0.617 | -0.458 | 1.21 | -1.01 | 1.29 |
| TCATATACGTAATACAGGTGAAAGTCGGCATCTA | 1.21 | 1.13 | 0.327 | 1.26 | 0.782 | 1.75 | 1.26 | 2.79 | 3.96 | 3.36 | 2.77 | 1.63 | 0.572 | 1.29 | 1.17 | 0.689 | 0.477 | 0.982 | 1 | 0.727 |

— the supplement of paper PMC6555819
